Experiment [1] in a line: NCI Yeast Anticancer Drug Screen. Data for the rad50 strain (AID 155).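 Also: 0% = growth of vehicle-only cultures of the same strain.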 As to conditions: S. cerevisiae rad50 strain growth inhibition; at 50.0 µM; hits give high values. In outline:
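Growth of the mutant yeast was measured after compound exposure and referenced to vehicle-treated cultures.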

A short description of experiment [2]: NCI Yeast Anticancer Drug Screen. Data for the mec2-1 strain (AID 157). The settings on record: S. cerevisiae mec2-1 strain, at 50.0 µM, hits give high values. In a few lines: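 Using mec2-1 yeast: add compound, measure growth, express inhibition versus vehicle-treated cultures.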
Experiment [3] in a line: NCI Yeast Anticancer Drug Screen. Data for the sgs1 mgt1 strain (AID 161).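 Also: 0% = growth of cultures given vehicle only.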 As to conditions: S. cerevisiae sgs1 mgt1 strain, at 50.0 µM, hits give high values. In outline: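 This yeast growth screen uses a strain with defined DNA-repair lesions; compound-treated growth is compared with vehicle-treated growth.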
Experiment [4] can be described thus: NCI Yeast Anticancer Drug Screen. Data for the cln2 rad14 strain (AID 165).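 Also: 0% = growth equal to vehicle treated cultures.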 As to conditions: S. cerevisiae cln2 rad14 strain, at 50.0 µM, hits give high values. In a few lines:
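Yeast strain cln2 rad14, bearing defects in cell cycle control and DNA repair, serves as the test system; values reflect growth inhibition compared with vehicle.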

A short description of experiment [5]: NCI Yeast Anticancer Drug Screen. Data for the bub3 strain (AID 167). As to conditions: S. cerevisiae bub3 mutant strain, at 50.0 µM, hits give high values. In a few lines:
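Whole-cell yeast assay. The mutant strain was incubated with compounds, and growth inhibition was determined by comparison with vehicle-treated cells.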

Experiment [6] is described as follows: NCI Yeast Anticancer Drug Screen. Data for the mlh1 rad18 strain (AID 175). The settings on record: S. cerevisiae mlh1 rad18 strain growth inhibition; at 50.0 µM; hits give high values. In outline: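 Steps: expose repair-defective yeast to compound; measure growth; express inhibition against vehicle-treated controls.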

About 79,000 compounds went through this panel and 15% of them were active in at least one assay; those are over-represented in the sample as a whole. Unmarked numbers belong to inactive results. The source made the active and inactive calls. Rule as the data show it: active = growth inhibition above about 70%; inactive = the rest.

For the molecule `CCOP(=O)(OCC)Oc1ccc(SC)cc1`, the growth inhibition in experiment [1] was -7.85%; in experiment [2] it was -14.3%; in experiment [3] it was -9.65%; in experiment [4] it was -14.9%; in experiment [5], 12.9%; in experiment [6] it was -14.8%.

As for `CCCCCCCCCCC[CH2][Hg][Cl]`, the growth inhibition was 8.6% in experiment [1]; 3.15% in experiment [2]; 12.4% in experiment [3]; -18.6% in experiment [4]; -3.45% in experiment [5]; -3.1% in experiment [6].

For the molecule `CC(C)c1cc2c(c(O)c1O)[C@@]1(C(=O)O)CCCC(C)(C)[C@@H]1CC2`, the growth inhibition in experiment [1] was 91.8% (active); in experiment [2] it was 93.5% (active); in experiment [3] it was 93.3% (active); in experiment [4], 92% (active); in experiment [5], 92.3% (active); in experiment [6] it was 92.3% (active).

As to `CCOP(N)(=O)SC` (stereo not given), the growth inhibition in experiment [1] is -11.1%; in experiment [2], 8%; in experiment [3], -11.8%; in experiment [4], -12.8%; in experiment [5] it was -7.45%; in experiment [6], 23.6%.

Regarding `O=S(=O)(F)c1ccccc1S(=O)(=O)Cl`, the growth inhibition in experiment [1] is 11.7%; in experiment [2], -2.55%; in experiment [3], 15.6%; in experiment [4], 16.4%; in experiment [5], 12.4%; in experiment [6], 21.6%.

`Cc1ccc(OP(=O)(Oc2ccc(C)cc2)Oc2ccc(C)cc2)cc1.Cc1ccc(OP(=O)(Oc2ccc(C)cc2)Oc2ccc(C)cc2)cc1.Cc1ccc(OP(=O)(Oc2ccc(C)cc2)Oc2ccc(C)cc2)cc1.Cc1ccc(OP(=O)(Oc2ccc(C)cc2)Oc2ccc(C)cc2)cc1.[Nd+3].[O-][Cl+3]([O-])([O-])O`: the growth inhibition was 34.4% in experiment [1]; 23.7% in experiment [2]; 37.8% in experiment [3]; 27% in experiment [4]; 52.8% in experiment [5]; 25.7% in experiment [6].

For the molecule `O=C(O)C(F)F`, the growth inhibition in experiment [1] is -16.9%; in experiment [2], -1.2%; in experiment [3], -18.2%; in experiment [4] it was -31%; in experiment [5], -15.3%; in experiment [6], -3.15%.

In the case of `O=C(Nc1ccc(S(=O)(=O)F)cc1)c1ccc2ccccc2c1O`, the growth inhibition in experiment [1] is 9.85%; in experiment [2], 31.8%; in experiment [3], 32.5%; in experiment [4] it was 2.15%; in experiment [5] it was 27.9%; in experiment [6], 25.4%.

On to `CCCOP1(=O)C=C(C)C(Cl)=C(C)C1` (stereo not given), for which the growth inhibition was 33.5% in experiment [1]; -4.6% in experiment [2]; 20% in experiment [3]; -1.45% in experiment [4]; -14.7% in experiment [5]; 34.8% in experiment [6].

Turning to `C/C=C/CC1(CC)C(=O)NC(=O)NC1=O`, the growth inhibition in experiment [1] is 16.9%; in experiment [2] it was 10.9%; in experiment [3] it was 11.8%; in experiment [4] it was 16.6%; in experiment [5], 2%; in experiment [6], 8.1%.

Take `C/C=C(\C)C1(CC)C(=O)NC(=O)N(C)C1=O` (stereo not given): the growth inhibition in experiment [1] was 1.65%; in experiment [2], 1.7%; in experiment [3], 3.3%; in experiment [4], -0.6%; in experiment [5], -1.05%; in experiment [6], -5.95%.

For the molecule `NCC(Cc1ccccc1)P(=O)(O)O` (stereo not given), the growth inhibition in experiment [1] is -23.8%; in experiment [2], -28.6%; in experiment [3], -26.4%; in experiment [4], -42.3%; in experiment [5], -28.1%; in experiment [6], -22.8%.

Take `CN1C2CCC1CC(OC(=O)/C=C\c1ccccc1)C2` (stereo not given): the growth inhibition in experiment [1] was 29%; in experiment [2], -7.7%; in experiment [3], -5.45%; in experiment [4], 1.95%; in experiment [5] it was 8.45%; in experiment [6] it was 9.6%.

Consider `O=C1NCN(c2ccccc2)C12CCN(Cc1ccccc1)CC2`, for which the growth inhibition in experiment [1] was -4.6%; in experiment [2], -23.7%; in experiment [3], 14.6%; in experiment [4], 12.3%; in experiment [5], 3.1%; in experiment [6] it was 5.5%.

As to `CCCCCCCCCCCC(=O)[O][Pb]([CH2]CCC)([CH2]CCC)[O]C(=O)CCCCCCCCCCC`, the growth inhibition in experiment [1] was 23.5%; in experiment [2], 4.05%; in experiment [3] it was 13.2%; in experiment [4], -3.15%; in experiment [5], 6.45%; in experiment [6], 23%.

For `Cc1ncc([N+](=O)[O-])n1C(C)C(=O)Nc1ccc(N(CCCl)CCCl)cc1` (stereo not given), the growth inhibition in experiment [1] was -6.2%; in experiment [2], 10.3%; in experiment [3], 3.5%; in experiment [4], -2.3%; in experiment [5] it was -4.65%; in experiment [6], 13.2%.

`NS(=O)(=O)c1cccc([As](=O)(O)O)c1`: the growth inhibition in experiment [1] is -11.1%; in experiment [2] it was 10.4%; in experiment [3] it was -12.9%; in experiment [4] it was -3.55%; in experiment [5] it was -13.9%; in experiment [6] it was -3.6%.

On to `COc1ccc2ccc([Se]c3ccc4ccc(OC)cc4c3)cc2c1`, for which the growth inhibition in experiment [1] is -1.25%; in experiment [2] it was -22.4%; in experiment [3], -1.85%; in experiment [4], 4.45%; in experiment [5], 7.55%; in experiment [6], -1.1%.

For `Cc1ccc(OP(=O)(Oc2ccc(C)cc2)Oc2ccc(C)cc2)cc1.Cc1ccc(OP(=O)(Oc2ccc(C)cc2)Oc2ccc(C)cc2)cc1.[Cl][Cr]([Cl])[Cl]`, the growth inhibition in experiment [1] is -1.05%; in experiment [2] it was -3.05%; in experiment [3], -2.1%; in experiment [4], -7%; in experiment [5] it was 0.9%; in experiment [6], 4.45%.

As to `[C-]#[O+].[C-]#[O+].[C-]#[O+].[W].c1ccc([PH+](CC[PH+](c2ccccc2)c2ccccc2)CC[PH+](c2ccccc2)c2ccccc2)cc1`, the growth inhibition is 0.6% in experiment [1]; -18.7% in experiment [2]; -1.8% in experiment [3]; 3.45% in experiment [4]; 3.85% in experiment [5]; 2.6% in experiment [6].

Values taken from PubChem BioAssay (NCI).
